Compounds without any hit were thinned out: in the full panel of roughly 79,000, 15% have a hit. Unmarked numbers belong to inactive results. Activity calls are given as the source filed them. Cut-off read from the data, not from the text of the source: active = growth inhibition above about 70%; inactive = the rest.

Test [1] in a line: NCI Yeast Anticancer Drug Screen. Data for the rad50 strain (AID 155).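 Note: 0% = growth of vehicle-only cultures of the same strain.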 As to conditions: S. cerevisiae rad50 strain growth inhibition, hits give high values. Summed up:
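Readout: growth inhibition relative to vehicle-treated cultures. Compound exposure was carried out in a genetically defined yeast strain deficient in DNA damage repair.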

Test [2] in a line: NCI Yeast Anticancer Drug Screen. Data for the mec2-1 strain (AID 157). Conditions: S. cerevisiae mec2-1 strain, hits give high values. A digest of the protocol: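 Mutant yeast (mec2-1) grown with compound; growth inhibition relative to vehicle control reported.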
A short description of test [3]: NCI Yeast Anticancer Drug Screen. Data for the sgs1 mgt1 strain (AID 161).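 Note: 0% = growth of cultures given vehicle only.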 Conditions: S. cerevisiae sgs1 mgt1 strain, hits give high values. A digest of the protocol: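 Growth of a repair-deficient yeast mutant was monitored after compound treatment and expressed as inhibition relative to vehicle-treated cultures.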
A short description of test [4]: NCI Yeast Anticancer Drug Screen. Data for the cln2 rad14 strain (AID 165).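 Note: 0% = growth equal to vehicle treated cultures.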 As to conditions: S. cerevisiae cln2 rad14 strain, hits give high values. A digest of the protocol: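 Readout is yeast growth inhibition versus vehicle-treated controls, using a strain with cln2 and rad14 alterations exposed to compound.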
Test [5] is described as follows: NCI Yeast Anticancer Drug Screen. Data for the bub3 strain (AID 167). Conditions: S. cerevisiae bub3 mutant strain, hits give high values. Summed up: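 Readout: yeast growth inhibition, expressed relative to vehicle-only wells. The test organism is a mutant strain from a panel with lesions in DNA repair or checkpoint genes.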
Test [6] is described as follows: NCI Yeast Anticancer Drug Screen. Data for the mlh1 rad18 strain (AID 175). Conditions: S. cerevisiae mlh1 rad18 strain growth inhibition, hits give high values. Summed up:
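Genetically defined yeast (DNA repair-deficient) exposed to compounds; growth inhibition determined relative to vehicle.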

The mark [7] stands for this setting: at 5.0 µM (retest, dose inferred, filed as 0.5).
Setting [8] is: at 50.0 µM (retest, dose inferred, filed as 5.0).

In the case of `CCCCCCCCCCCCCCC(C(=O)O)S(=O)(=O)O` (stereo not given), the growth inhibition in test [1] (setting [7]) is 0%; in test [1] (setting [8]), 85% (active); in test [1] (at 50.0 µM), 98.9% (active); in test [2] (setting [7]), -1%; in test [2] (setting [8]), 58%; in test [2] (at 50.0 µM), 99.7% (active). Besides, the growth inhibition is -3% in test [3] (setting [7]); 69% in test [3] (setting [8]); 87% (active) in test [3] (at 50.0 µM); -2% in test [4] (setting [7]); 70% (active) in test [4] (setting [8]); 95.7% (active) in test [4] (at 50.0 µM). Also, the growth inhibition was -4% in test [5] (setting [7]); 66% in test [5] (setting [8]); 99.6% (active) in test [5] (at 50.0 µM); 0% in test [6] (setting [7]); 83% (active) in test [6] (setting [8]); 99.6% (active) in test [6] (at 50.0 µM).

For the compound `O=C1CCC(Cc2ccccc2Br)C(=O)N1` (stereo not given), the growth inhibition in test [1] (setting [7]) was -5%; in test [1] (setting [8]), 10%; in test [1] (at 50.0 µM), -10.8%; in test [2] (setting [7]), -1%; in test [2] (setting [8]), 6%; in test [2] (at 50.0 µM), 36%. The growth inhibition is 11% in test [3] (setting [7]); 92% (active) in test [3] (setting [8]); 97.2% (active) in test [3] (at 50.0 µM); -4% in test [4] (setting [7]); 8% in test [4] (setting [8]); -39.2% in test [4] (at 50.0 µM). The growth inhibition in test [5] (setting [7]) was -4%; in test [5] (setting [8]) it was 6%; in test [5] (at 50.0 µM), -45.5%; in test [6] (setting [7]), -7%; in test [6] (setting [8]) it was 6%; in test [6] (at 50.0 µM) it was 6.35%.

Turning to `Cc1ccc(S(=O)(=O)Nn2c(S)c(C#N)c(-c3ccc([N+](=O)[O-])cc3)c(C#N)c2=O)cc1`, the growth inhibition in test [1] (setting [7]) was 25%; in test [1] (setting [8]) it was 59%; in test [1] (at 50.0 µM), 49.6%; in test [2] (setting [7]), 8%; in test [2] (setting [8]) it was 35%; in test [2] (at 50.0 µM) it was 46.6%. In addition, the growth inhibition is 24% in test [3] (setting [7]); 78% (active) in test [3] (setting [8]); 72.3% (active) in test [3] (at 50.0 µM); 43% in test [4] (setting [7]); 43% in test [4] (setting [8]); 29.8% in test [4] (at 50.0 µM). The growth inhibition in test [5] (setting [7]) is 45%; in test [5] (setting [8]) it was 65%; in test [5] (at 50.0 µM), 54.6%; in test [6] (setting [7]), 19%; in test [6] (setting [8]), 46%; in test [6] (at 50.0 µM), 59%.

Take `CN(C)C(=S)SC1(CN2CCOCC2)COc2c(Cl)cc(Cl)cc2C1=O` (stereo not given): the growth inhibition was 1% in test [1] (setting [7]); 97% (active) in test [1] (setting [8]); 90.4% (active) in test [1] (at 50.0 µM); 3% in test [2] (setting [7]); 96% (active) in test [2] (setting [8]); 76.2% (active) in test [2] (at 50.0 µM). Moreover, the growth inhibition in test [3] (setting [7]) was 3%; in test [3] (setting [8]), 97% (active); in test [3] (at 50.0 µM), 95.3% (active); in test [4] (setting [7]), 6%; in test [4] (setting [8]) it was 96% (active); in test [4] (at 50.0 µM), 75% (active). Also, the growth inhibition in test [5] (setting [7]) was 5%; in test [5] (setting [8]) it was 96% (active); in test [5] (at 50.0 µM), 79.3% (active); in test [6] (setting [7]), 1%; in test [6] (setting [8]), 97% (active); in test [6] (at 50.0 µM), 89.5% (active).

Regarding `CCOC(=O)c1ccc(NC(=O)O/N=C(/Cl)CC)cc1`, the growth inhibition in test [1] (setting [7]) was 4%; in test [1] (setting [8]) it was 83% (active); in test [1] (at 50.0 µM), 67%; in test [2] (setting [7]), -7%; in test [2] (setting [8]) it was 71% (active); in test [2] (at 50.0 µM) it was 78.5% (active). The growth inhibition in test [3] (setting [7]) was -26%; in test [3] (setting [8]) it was 75% (active); in test [3] (at 50.0 µM), 80.1% (active); in test [4] (setting [7]), 35%; in test [4] (setting [8]), 51%; in test [4] (at 50.0 µM) it was 64.8%. The growth inhibition in test [5] (setting [7]) was -40%; in test [5] (setting [8]), 51%; in test [5] (at 50.0 µM), 63.8%; in test [6] (setting [7]), 8%; in test [6] (setting [8]), 86% (active); in test [6] (at 50.0 µM), 69.7%.

As to `CCCCCCCC(=O)N1CCCCC1CC` (stereo not given), the growth inhibition in test [1] (setting [7]) is -142%; in test [1] (setting [8]) it was 14%; in test [1] (at 50.0 µM), 72.1% (active); in test [2] (setting [7]), -49%; in test [2] (setting [8]), -30%; in test [2] (at 50.0 µM), 25.6%. Also, the growth inhibition was -63% in test [3] (setting [7]); 24% in test [3] (setting [8]); 73% (active) in test [3] (at 50.0 µM); -53% in test [4] (setting [7]); -68% in test [4] (setting [8]); -6.15% in test [4] (at 50.0 µM). Also, the growth inhibition was -53% in test [5] (setting [7]); 17% in test [5] (setting [8]); -9.4% in test [5] (at 50.0 µM); -118% in test [6] (setting [7]); -64% in test [6] (setting [8]); 24.2% in test [6] (at 50.0 µM).

For the compound `COC(=O)C1CCC(=O)N1C(c1ccc(OC)cc1)c1cc(OC)c(OC)c(OC)c1` (stereo not given), the growth inhibition was 27% in test [1] (setting [7]); 45% in test [1] (setting [8]); -33.5% in test [1] (at 50.0 µM); 21% in test [2] (setting [7]); 15% in test [2] (setting [8]); 8.55% in test [2] (at 50.0 µM). Further, the growth inhibition in test [3] (setting [7]) was 32%; in test [3] (setting [8]) it was 42%; in test [3] (at 50.0 µM), 1.95%; in test [4] (setting [7]), 46%; in test [4] (setting [8]) it was 40%; in test [4] (at 50.0 µM) it was -7.4%. For the same compound, the growth inhibition was 43% in test [5] (setting [7]); 41% in test [5] (setting [8]); -8.55% in test [5] (at 50.0 µM); 17% in test [6] (setting [7]); 20% in test [6] (setting [8]); -10.2% in test [6] (at 50.0 µM).

For the compound `CSc1ncc2c(n1)-c1ccccc1OC2NC1CC1` (stereo not given), the growth inhibition was 24% in test [1] (setting [7]); 22% in test [1] (setting [8]); 71.5% (active) in test [1] (at 50.0 µM); 18% in test [2] (setting [7]); 16% in test [2] (setting [8]); 62.5% in test [2] (at 50.0 µM). For the same compound, the growth inhibition was 17% in test [3] (setting [7]); 20% in test [3] (setting [8]); 11.3% in test [3] (at 50.0 µM); 26% in test [4] (setting [7]); 27% in test [4] (setting [8]); -2.85% in test [4] (at 50.0 µM). Moreover, the growth inhibition in test [5] (setting [7]) was 24%; in test [5] (setting [8]) it was 28%; in test [5] (at 50.0 µM), 14.6%; in test [6] (setting [7]), 18%; in test [6] (setting [8]) it was 12%; in test [6] (at 50.0 µM), -7.35%.

In the case of `Nc1ccc2c(SCc3ccc([N+](=O)[O-])cc3)c3ccccc3nc2c1`, the growth inhibition in test [1] (setting [7]) is 86% (active); in test [1] (setting [8]) it was 84% (active); in test [1] (at 50.0 µM), 73.5% (active); in test [2] (setting [7]), 98% (active); in test [2] (setting [8]), 94% (active); in test [2] (at 50.0 µM), 87.7% (active). The growth inhibition in test [3] (setting [7]) was 40%; in test [3] (setting [8]) it was 94% (active); in test [3] (at 50.0 µM), 88.8% (active); in test [4] (setting [7]), 90% (active); in test [4] (setting [8]), 93% (active); in test [4] (at 50.0 µM), 84.5% (active). For the same compound, the growth inhibition in test [5] (setting [7]) was 97% (active); in test [5] (setting [8]), 94% (active); in test [5] (at 50.0 µM) it was 84.2% (active); in test [6] (setting [7]) it was 96% (active); in test [6] (setting [8]), 93% (active); in test [6] (at 50.0 µM), 83.9% (active).

On to `CCOc1ccc2c(ccc(/C=C\c3cc(C)c4cccnc4c3O)[n+]2C)c1`, for which the growth inhibition in test [1] (setting [7]) is 91% (active); in test [1] (setting [8]) it was 92% (active); in test [1] (at 50.0 µM), 87.3% (active); in test [2] (setting [7]), 81% (active); in test [2] (setting [8]), 91% (active); in test [2] (at 50.0 µM) it was 89.2% (active). Further, the growth inhibition was 87% (active) in test [3] (setting [7]); 93% (active) in test [3] (setting [8]); 90% (active) in test [3] (at 50.0 µM); 67% in test [4] (setting [7]); 87% (active) in test [4] (setting [8]); 86.8% (active) in test [4] (at 50.0 µM). For the same compound, the growth inhibition in test [5] (setting [7]) is 59%; in test [5] (setting [8]), 91% (active); in test [5] (at 50.0 µM), 82.8% (active); in test [6] (setting [7]), 95% (active); in test [6] (setting [8]), 93% (active); in test [6] (at 50.0 µM), 89% (active).

Source of the values: PubChem BioAssay (NCI).
